HDAC3 inh = human HDAC3 inhibition; O15379; recombinant HDAC3, fluorogenic peptide/trypsin coupled, fluorescence; inhibition, % at 8.3 µM; 320,000 compounds, 0.15% hits; AID 2718; in the data active = inhibition above about 26%, passing the limit was not always enough; inconclusive = no clear call, values can overlap the other calls
IDE inh = inhibits human insulin-degrading enzyme in HEK cells | FAbetaB cleavage, fluorescence polarization | P14735 | 320,000 compounds, 0.41% hits | inhibition, % at 5.59 µM | AID 434962;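 active = percent inhibition above the average of all tested compounds plus 3 SD, set per screening campaign, cut at about 16% in these data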;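 also: IDE supplied by intact live HEK cells; FP after avidin binding of uncleaved biotin substrate so inhibition keeps polarization high; 0% = DMSO wells and 100% = 60 µM reference IDE inhibitor Ii1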
IDE cell activ = activators of human insulin-degrading enzyme in cells. P14735. HEK cells, FAbeta-B cleavage, fluorescence polarization; 0% vehicle, 100% cell-free pure enzyme wells. activation, % at 5.96 µM. 340,000 compounds, 0.073% hits. AID 493087;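 active = activation above the mean of all tested compounds plus 3 SD, set per screening campaign, cut at about 17% in these data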
LANA-H2A inh = blocks KSHV LANA binding to histone H2A/H2B; Q9QR71; cell-free LANA-H2A/H2B peptide, fluorescence polarization; inhibition, % (concentration not given with the values); 320,000 compounds, 0.6% hits; AID 2629; in the data active = inhibition mostly above about 10%, no sharp cut-off; inactive = mostly below about 6.7%
Target sequence (Q9QR71 whole entry, looked up): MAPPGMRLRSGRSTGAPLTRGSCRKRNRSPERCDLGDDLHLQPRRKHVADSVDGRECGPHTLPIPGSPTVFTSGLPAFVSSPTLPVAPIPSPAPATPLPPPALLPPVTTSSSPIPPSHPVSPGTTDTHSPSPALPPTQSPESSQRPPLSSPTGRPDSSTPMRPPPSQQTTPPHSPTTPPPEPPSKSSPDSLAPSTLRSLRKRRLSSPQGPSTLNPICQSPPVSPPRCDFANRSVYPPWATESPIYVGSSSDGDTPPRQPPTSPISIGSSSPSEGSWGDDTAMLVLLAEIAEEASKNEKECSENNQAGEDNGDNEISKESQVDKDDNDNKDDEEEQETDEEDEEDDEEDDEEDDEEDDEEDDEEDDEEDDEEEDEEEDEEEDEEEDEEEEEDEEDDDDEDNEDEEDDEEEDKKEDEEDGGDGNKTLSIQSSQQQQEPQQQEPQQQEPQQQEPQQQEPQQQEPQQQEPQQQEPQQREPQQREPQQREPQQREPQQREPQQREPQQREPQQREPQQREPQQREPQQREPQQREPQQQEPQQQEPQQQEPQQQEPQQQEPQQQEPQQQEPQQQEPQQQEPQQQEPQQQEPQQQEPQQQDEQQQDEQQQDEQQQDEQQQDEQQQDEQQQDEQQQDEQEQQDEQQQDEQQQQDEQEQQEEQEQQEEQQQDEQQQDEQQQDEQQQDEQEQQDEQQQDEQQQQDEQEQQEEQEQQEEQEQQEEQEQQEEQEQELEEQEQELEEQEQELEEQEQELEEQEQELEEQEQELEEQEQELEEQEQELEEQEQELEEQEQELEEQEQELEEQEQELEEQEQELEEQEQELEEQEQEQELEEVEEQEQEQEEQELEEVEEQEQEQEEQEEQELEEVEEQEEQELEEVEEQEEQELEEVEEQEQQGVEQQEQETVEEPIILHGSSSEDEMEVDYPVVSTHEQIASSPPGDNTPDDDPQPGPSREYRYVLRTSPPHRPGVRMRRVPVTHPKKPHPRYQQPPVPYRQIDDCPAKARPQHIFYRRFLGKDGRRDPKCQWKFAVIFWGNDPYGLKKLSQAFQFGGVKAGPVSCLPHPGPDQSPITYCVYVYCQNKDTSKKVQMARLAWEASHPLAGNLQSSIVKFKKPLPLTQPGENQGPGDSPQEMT
SUMO Mot1 rescue = SUMOylation pathway inhibition by Mot1-301 growth rescue | AID 2716 | 320,000 compounds, 1% hits | S. cerevisiae Mot1-301 growth rescue, ATP luminescence, 38.5C; percent above DMSO median, 100 means doubled | growth rescue, % at 18.8 µM;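 active = every valid replicate shows activation above 250% relative to neutral control wells; inactive = the rest, any valid replicate at or below 250%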;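 also: OY570 slx delta 5 strain wells were the positive control but not used for scaling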
Mot1 SUMO dose = inhibits SUMO pathway, affecting Mot1-301 yeast growth; growth activity, percent, % at 42 µM; 2,300 tested, under 10 active; S. cerevisiae Mot1-301 galactose growth, ATP luminescence, 24 h; -100 = growth of slx-deleted rescue strain; shares compounds with SUMO Mot1 rescue;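 active = Signal drops as the depositor expects, and the fitted half-maximal dose is no more than ten times the top valid tested dose; inconclusive = Poor fit, or a flat curve whose signal drops by 30% to 70%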;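 also: more negative values mean stronger growth rescue toward the control strain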
IDE inh confirm = confirmation of human insulin-degrading enzyme inhibitors in cells; shares compounds with IDE inh; AID 435028; 1,200 compounds, 51% hits; HEK cells, FAbetaB cleavage, fluorescence polarization; inhibition, % at 5.59 µM;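 active = mean inhibition across triplicate wells above the cutoff set by the earlier primary insulin-degrading enzyme screen, cut at about 16% in these data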;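 also: 0% = DMSO wells and 100% = 60 µM reference IDE inhibitor Ii1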
HEK293 tox = HEK cell cytotoxicity, counter-screen for IDE inhibitors; shares compounds with IDE inh; HEK293 cytotoxicity, ATP luminescence; inhibition, % at 5.59 µM; 1,200 compounds, 28% hits; in the data active = inhibition above about 22%;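 also: 0% = vehicle wells and 100% = reference cytotoxic drug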
Active calls of the source: *; ? = inconclusive; / = no result shown; + = active, no number; [ ] = dose if it differs, or a comment. This is a sample that favours compounds with a hit; in the whole collection about 2.1% have one here.

SMILES | HDAC3 inh | IDE inh | IDE cell activ | LANA-H2A inh | SUMO Mot1 rescue | IDE inh confirm | HEK293 tox | others
COc1ccc(-c2csc(NC(=O)c3cc(C)oc3C)n2)cc1OC | 11.8 | 16.5* | -12.3 | -1.3 | 1.8 | 13.0 | 21.3
CC(=O)c1sc(N/N=C\c2ccc(Br)cc2)nc1C | 10.0 | 36.8* | -54.3 | -6.2 | -20.7 | 75.8* | 8.7
Fc1ccc2[nH]c3c(N4CCN(c5ccccc5)CC4)ncnc3c2c1 | 3.2 | 50.4* | -9.3 | 5.9 | 159.3 | 33.5* | 55.1*
CC(=O)Nc1ccc2c(COC(=O)CC3Sc4ccccc4NC3=O)cc(=O)oc2c1 (stereo not given) | -14.2 | 2.6 | -2.3 | -6.7 | -1.0 | / | /
COc1nc(NC(=O)c2ccc(F)cc2)nc(OC)c1-c1ccccc1 | 2.9 | 1.1 | 4.3 | 0.1 | -10.4 | / | /
COCCNC(=O)c1cc2c(s1)-c1ccc(Cl)cc1SC2 | 3.3 | / | 5.3 | -5.2 | -13.0 | / | /
COC(=O)c1ccccc1NC(=O)NC1CCCC1 | -18.7 | 2.0 | 1.4 | 0.3 | -14.7 | / | /
COc1ccc(S(=O)(=O)N(C)Cc2ccc3c(c2)OCCO3)cc1 | 5.2 | 2.4 | 3.4 | 2.4 | 9.6 | / | /
Cn1cc(C(=O)N/N=C/c2c(O)ccc3ccccc23)ccc1=O | -0.9 | 14.6 | -7.3 | 7.0 | 20.2 | / | /
COc1ccc(N(CC(=O)N2CCN(c3ccc(Cl)cc3)CC2)S(=O)(=O)c2c(C)n[nH]c2C)cc1 | 17.0 | 18.5* | -15.5 | 2.2 | 13.2 | 7.6 | 19.2
COc1cc(NC(=O)C2CCCCC2)c(OC)cc1NC(=O)c1ccccc1 | 0.8 | -2.0 | 2.2 | -1.7 | 6.4 | / | /
C=CCn1c(O)c(N=NC(=S)Nc2cccc(C)c2)c2ccccc21 | 0.9 | 24.5* | -4.2 | 4.2 | 405.6 | 2.1 | 81.9*
CCN1CCc2c(sc(NC(=S)NC(=O)c3ccccc3)c2C#N)C1 | 0.4 | 25.7* | -7.4 | 2.7 | -12.0 | 3.7 | 16.2
CCOC(=O)/C(=N\Nc1cccc(C(F)(F)F)c1)N(CCOC)CCOC | 6.2 | 2.3 | 4.8 | -0.5 | / | / | /
CN1CCN(C(=O)CCN2C(=O)/C(=C/c3cccc(Br)c3)SC2=S)CC1 | -2.3 | 19.1* | -0.1 | 4.0 | -15.2 | 1.6 | 56.0*
CCCNC(=S)N1CCN(c2nc(-c3ccc(C)cc3)cs2)CC1 | 0.8 | 14.3 | -16.4 | -2.2 | 16.8 | / | /
C=CCn1c(C)c(/C=C/c2cc[n+](C)cc2)c2ccccc21 | 13.1 | 87.0* | -48.3 | -219.5 | 7.6 | 97.3* | 78.1*
O=C(CN1C(=O)COc2ccc(S(=O)(=O)N3CCCCCC3)cc21)NCc1ccc(F)cc1 | 0.8 | 1.7 | 4.5 | 3.2 | 222.3 | / | /
CCOC(=O)C1C(=O)C=C(c2ccc(C)cc2)CC1c1ccccc1 (stereo not given) | 4.5 | 1.1 | -0.1 | 2.9 | -3.2 | / | /
O=C1C=C(c2ccc(F)nc2)CCC1 | -1.4 | -0.4 | 2.4 | -3.3 | -18.1 | / | /
COc1cccc(CNC(=O)CCCn2nc(C)c3c(C)n(-c4ccc(C)cc4)nc3c2=O)c1OC | 1.8 | -4.4 | 2.3 | -1.3 | -2.8 | / | /
O=c1[nH]c2ccccc2nc1/C=C(\O)c1cccs1 | 5.4 | 47.4* | -44.7 | 4.8 | -14.0 | 74.5* | 14.1
Oc1[nH]c(N=C2N=c3ccccc3=N2)c2ccccc12 | -1.4 | 26.2* | -16.1 | -1.0 | 293.3* | 20.3* | 76.2*
Fc1cccc(NC(=S)N2CCn3cccc3C2c2cccnc2)c1 (stereo not given) | -3.9 | 0.0 | -4.6 | 2.7 | 496.7* | / | / | Mot1 SUMO dose=-0.5
O=C(N/N=C/c1c(O)ccc2ccccc12)c1cccnc1 | 0.3 | 62.9* | -36.5 | -0.1 | 62.6 | 64.1* | 75.8*
SMILES | HDAC3 inh | IDE inh | IDE cell activ | LANA-H2A inh | SUMO Mot1 rescue | IDE inh confirm | HEK293 tox | others
Cc1ccc(CC(=O)O/N=C(\N)c2cccc([N+](=O)[O-])c2)cc1 | 0.8 | 1.4 | -0.6 | -0.2 | 448.1* | / | / | Mot1 SUMO dose=0.2
CCCOc1ccc(C(=O)O)cc1 | 2.5 | -7.1 | -4.3 | -2.4 | -8.7 | / | /
Cc1sc2ccc3sccc3c2[n+]1C | 15.7 | 20.5* | -22.7 | -4.7 | 8.0 | 4.1 | 5.2
CCOC(=O)C1CCCN(C(=O)Cn2sc3nc(C)cc(C)c3c2=O)C1 (stereo not given) | 5.0 | 18.7* | -60.8 | -5.2 | -3.1 | 8.4 | 65.9*
COC(=O)CN1C(=O)[C@H]2[C@@H](/C=C/c3ccccc3)N3C(=O)CN(Cc4ccccc4)C(=O)[C@@]3(C)[C@H]2C1=O | -0.9 | -2.2 | 5.5 | -0.7 | -6.9 | / | /
Cc1cccc(Nc2nc(-c3ccncc3)cs2)c1 | -4.8 | 1.3 | -1.0 | -2.8 | 13.6 | / | /
O=C(Nc1ccccc1)c1csc(-c2ccccc2)n1 | 10.6 | -0.4 | 1.7 | 7.1 | -16.4 | / | /
CCCCCN(C(=O)CCC(=O)OCC(=O)c1ccc(CCC)cc1)c1c(N)n(CCCC)c(=O)[nH]c1=O | 5.3 | 23.6* | -18.6 | -9.5 | 382.5 | 21.1* | 8.1
S=C(NCC1CCCO1)N1CCN(c2nc(-c3ccc(Cl)cc3)cs2)CC1 (stereo not given) | 0.2 | 20.6* | -22.6 | -1.4 | 103.2 | 12.0 | 54.4*
CCCCCCCN1CCC(=O)N([C@H](CO)c2ccccc2)CC1 | -0.5 | -2.0 | 1.8 | 0.8 | -16.2 | / | /
CCCNC(=O)Cn1sc2nc(C)cc(C)c2c1=O | 14.2 | 40.1* | -48.2 | 0.1 | 422.6* | 13.7 | 41.6* | Mot1 SUMO dose=0.3
CC1CCN(S(=O)(=O)c2ccc(C(=O)Nc3nnc(-c4ccco4)o3)cc2)CC1 | 4.4 | -4.1 | 2.4 | 2.4 | 1.0 | / | /
CC(OC(=O)/C(C#N)=C/c1ccc(N(C)C)cc1)C(=O)N(C)Cc1ccccc1 (stereo not given) | 1.3 | 29.6* | -31.5 | -8.1 | 4.1 | 36.6* | 17.6
CCN1/C(=C/C=C/c2oc3ccc4ccccc4c3[n+]2CC)Oc2ccc3ccccc3c21 | ? | 82.2* | / | -34.5 | 30.5 | 133.5* | 112.2*
CCN(CC)c1ccc2cc(C(C)=O)c(=O)oc2c1 | 13.0 | 35.3* | -36.9 | -6.0 | -3.7 | 17.9* | 9.8
Cc1c(C(=O)NC(=S)Nc2ccccc2N2CCCC2)cccc1[N+](=O)[O-] | 2.1 | 0.1 | 3.2 | 5.0 | 425.5* | / | / | Mot1 SUMO dose=0.1
CC1Sc2n(c3ccccc3[n+]2C)N=C1c1ccccc1 (stereo not given) | -0.1 | -1.5 | 1.9 | 0.7 | -4.7 | / | /
N#C/C(=C/c1ccc(N2CCCCC2)o1)C(=O)Nc1ccc(Cl)cc1 | -5.7 | 71.4* | -72.2 | -11.0 | 587.2* | 63.6* | 33.7* | Mot1 SUMO dose=0.4
O=c1/c(=C\c2cc([N+](=O)[O-])cc([N+](=O)[O-])c2O)sc2nc3ccccc3n12 | 8.1 | 16.3* | -6.0 | 3.3 | 3.0 | 19.6* | 5.8
CCn1cc(CCC(=O)NCc2ccccc2OC)c2ccccc21 | 14.8 | 2.2 | 0.3 | 2.8 | 6.7 | / | /
CN1Cc2sc(NC(=S)NC(=O)c3ccccc3)c(C#N)c2CC1(C)C | / | 58.0* | / | -7.5 | 6.5 | 4.0 | 15.2

Bioassay records (PubChem)
